A selection: hits, their analogues and other compounds. The true share with any hit is near 3.1%.
PLK1 PBD inh: blocks phosphopeptide binding to human PLK1 polo-box domain. Potency, µM, inactives show max response, negative = inhibition, most hits filed as inhibitors. P53350. Plk1 PBD binding of FITC phosphopeptide, fluorescence polarization. hit rate 2.8% among 360,000; note: potency is the fitted concentration of half-maximal effect; series mostly up to about 57 µM; % is set by controls: 0 for no effect and ±100 for the full control effect; nearly all actives have a fitted effect of over 65% in size
GLS inh: blocks human kidney-isoform glutaminase activity; O94925; GLS enzymatic activity, qHTS titration; Potency, µM (doses to about 45.5 µM), for inactives: top-dose activity change, negative = inhibition, actives largely listed as inhibitors; hit rate 0.21% among 410,000; AID 624170; note: potency is the fitted concentration of half-maximal effect; % is set by controls: 0 for no effect and ±100 for the full control effect
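hKGA in 45 mM KH2PO4 (pH 8.2), 0.02% Tween-20 with compound, then 1mM L-Glutamine (stock as added) plus glutamate oxidase/HRP/Amplex red coupling mix. Fluorescence read initially and after 30 min at RT; signal change reflects glutamate formation.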
VDR inhibitor: inhibitors of human vitamin D receptor | P11473 | VDR-SRC2-3 peptide fluorescence polarization, 2 h | Potency, µM, for inactives: max response, negative = inhibition, most hits filed as inhibitors | hit rate 0.93% among 400,000 | AID 504847; note: potency is the fitted concentration of half-maximal effect; % is set by controls: 0 for no effect and ±100 for the full control effect
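Signal is fluorescence polarization, reporting how far test compounds block the interaction of VDR with the SRC2-3 coregulator peptide after a 2 h room-temperature incubation.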
GCN5L2 inh: inhibitors of human GCN5L2 histone acetyltransferase. Q92830. GCN5L2 HAT assay, ThioGlo1 CoA-SH fluorescence. Potency, µM (highest dose often 58.9 µM), for the others: at the highest dose activity change, negative = inhibition, actives largely listed as inhibitors. hit rate 0.21% among 390,000. AID 504327; note: potency is the fitted concentration of half-maximal effect; % is set by controls: 0 for no effect and ±100 for the full control effect
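Fluorescence readout, Ex340nm/Em540nm: ThioGlo1 (50uM final) reacts with free CoA thiol released as 20nM GCN5L2 acetylates H3(1-25) peptide (75uM) using acetyl-CoA (70uM). Compound and enzyme sat 15 min beforehand; 20 min room-temperature reaction.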
PI4K2A inh: PI4K2A (human) kinase inhibition; purified PI4K2A, ADP-Glo luminescence, 1 h; hits give low values; activity change, negative = inhibition, % at 76.9 µM; hit rate 0.13% among 420,000; AID 1346378; in the data active = activity change below about -50%; inconclusive = mostly about -30% to -49%;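 note: -100% = wells without enzyme as full effect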
Target sequence (Q9BTU6 whole entry, looked up): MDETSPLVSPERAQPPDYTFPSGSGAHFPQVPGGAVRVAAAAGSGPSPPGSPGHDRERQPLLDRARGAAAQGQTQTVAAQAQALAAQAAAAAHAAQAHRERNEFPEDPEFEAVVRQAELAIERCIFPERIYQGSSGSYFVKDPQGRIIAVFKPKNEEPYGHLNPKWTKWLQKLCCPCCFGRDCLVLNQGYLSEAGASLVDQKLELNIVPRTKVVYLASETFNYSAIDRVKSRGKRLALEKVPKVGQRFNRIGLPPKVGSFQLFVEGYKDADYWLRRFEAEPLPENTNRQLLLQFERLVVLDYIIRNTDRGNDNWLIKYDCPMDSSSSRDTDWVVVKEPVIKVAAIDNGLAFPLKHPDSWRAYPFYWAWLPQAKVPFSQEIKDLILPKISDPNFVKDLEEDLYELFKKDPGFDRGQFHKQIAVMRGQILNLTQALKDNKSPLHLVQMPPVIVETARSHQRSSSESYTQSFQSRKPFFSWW
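Compounds are screened against recombinant PI4K2A using PI as substrate and ATP, the latter dispensed at 300 microM. Reactions run one hour at ambient temperature before ADP-Glo detection; full inhibition defined by wells lacking enzyme.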
USP1-UAF1 confirm: USP1-UAF1 deubiquitinase inhibition validated; Ub-Rhodamine cleavage, fluorescence kinetic read; hit rate 50% among 50; shares compounds with VDR inhibitor; Potency, µM (series often up to 114 µM), inactives show top-dose activity change, negative = inhibition, hits mostly inhibitors
VDR inh confirm: inhibits human vitamin D receptor, primary hit validation. shares compounds with VDR inhibitor. VDR-coactivator inhibition assay, qHTS confirmation. Potency, µM, hits mostly inhibitors. hit rate 89% among 840; note: potency is the fitted concentration of half-maximal effect
VDR FP fluor: blocks human VDR-coactivator binding in fluorescein assay. shares compounds with VDR inhibitor. VDR-coactivator binding, fluorescein fluorescence polarization. Potency, µM (top dose mostly 57.1 µM), without a hit: at the top dose activity change, negative = inhibition, actives largely listed as inhibitors. hit rate 48% among 840; note: potency is the fitted concentration of half-maximal effect
VDR bla reporter: VDR (human) inhibition, cell-based beta-lactamase validation; shares compounds with VDR inhibitor; VDR beta-lactamase reporter cells, FRET ratio; cells co-treated with VDR agonist LG190178; Potency, µM (top dose mostly 46.1 µM), without a hit: top-dose activity change, negative = inhibition, most hits filed as inhibitors; hit rate 23% among 840; AID 602202; note: potency is the fitted concentration of half-maximal effect; % is set by controls: 0 for no effect and ±100 for the full control effect
VDR viability: cytotoxic in counter-screen for VDR inhibitors; shares compounds with VDR inhibitor; cytotoxicity counter-screen, cell viability, qHTS; Potency, µM (doses to about 48.3 µM), inactives show at the highest dose activity change, negative = cytotoxicity, actives largely listed as cytotoxic; hit rate 18% among 840;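 note: potency is the fitted concentration of half-maximal effect; plate controls were DMSO for no effect and high-concentration cycloheximide for full effect; nearly all actives have a fitted effect of over 75% in size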
* = called active by the depositor; ? = inconclusive; / = no result given. Unless noted, calls come from the whole dose curve; as a rule, active = well fitted curve in the direction sought with a large enough effect; inconclusive = small, poorly fitted or top-dose-only effect, or another doubt; inactive = no such curve, though single readings can be large; an effect the other way counts as inactive or inconclusive.

SMILES	PLK1 PBD inh	GLS inh	VDR inhibitor	GCN5L2 inh	PI4K2A inh	VDR inh confirm	VDR FP fluor	VDR bla reporter	VDR viability	others
O=C(CSc1ncnc2sc3c(c12)CCCC3)c1ccccc1	-3%	-1%	-10%	-3%	5	/	/	/	/
C#CCOc1ccc(/C=C2/C(=O)ON=C2C)cc1Br	1.7µM*	4%	40µM*	-5%	-2	11*	?	?	-15%
Cc1ccc(C2=NN=C(NC(=O)CSc3nncn3C)SC2)cc1	3µM*	?	3.2µM*	3%	4	1.1*	?	4%	?
O=C(O)CSc1cc(NS(=O)(=O)c2ccc(Br)cc2)c2ccccc2c1O	4.7µM*	?	16µM*	38%	?	4.2*	18µM*	-28%	?
Cc1oc2c(c1C(=O)c1ccc(Cl)cc1)C(=O)C(=O)c1ccccc1-2	?	-5%	?	?	-9	3.5*	3.5µM*	2.9µM*	3.8µM*
COc1ccc(-c2n[nH]c(=S)n2-c2cc(OC)ccc2OC)cc1	-2%	-18%	3%	-3%	-1	/	/	/	/
CN[C@H]1C[C@H]2c3[nH]c4cccc(-c5ccc6c(c5)OCO6)c4c3CCN2C[C@H]1[C@H](C)O	/	/	/	/	-3	/	/	/	/
CCN1CCN(CC(O)COCC2COc3ccccc3O2)CC1 (centres undefined)	-2%	-8%	-2%	-5%	-8	/	/	/	/
Cn1c2c(c(=O)c3ccccc31)CCCC2	-4%	2%	4%	-14%	-1	/	/	/	/
O/N=C/c1cc(Br)ccc1OCc1ccc(F)cc1	-25%	13%	?	/	0	/	/	/	/
Cc1sc(C(C2C(=O)CC(C)(C)CC2=O)C2C(=O)CC(C)(C)CC2=O)cc1[N+](=O)[O-]	4.7µM*	12%	?	0%	-11	6.3*	4µM*	1%	2%
CC(N=Cc1cc([N+](=O)[O-])ccc1O)c1ccccc1 (centres undefined)	-17%	25%	-3%	-9%	-7	/	/	/	/
C[C@H]1C2CC(OC(=O)Nc3ccc(F)cc3)C(C2)[C@H]2CCCCN21 (some centres undefined)	/	/	/	/	-1	/	/	/	/
Nc1cc(S(=O)(=O)N2CCOCC2)ccc1N1CCCCC1	3µM*	46%	25µM*	?	-11	6*	?	30%	6%
CSc1ccc(/C=C/C(=O)c2c(O)cc(C)oc2=O)cc1	-7%	4%	?	?	-1	5.3*	152%	?	?
CCN(CC)CCNC(=O)c1ccc(Cn2c(SCc3ccccc3)nc3cccnc32)cc1	/	6%	7%	1%	-1	/	/	/	/
O=C(OC12CCCN(C1)/C(=C/c1cccc(Cl)c1)C2)c1cccc(F)c1 (centres undefined)	/	/	/	/	-5	/	/	/	/
Cc1cccc(CS(=O)(=O)c2ncc(Cl)c(C(=O)NCc3ccccc3)n2)c1	?	-11%	16µM*	2%	10	4.7*	7.9µM*	15µM*	23µM*
COC(=O)c1ccc(C2C(C(=O)c3cc4ccccc4o3)=C(O)C(=O)N2c2cc(C)on2)cc1 (centres undefined)	?	0%	-13%	-11%	-1	/	/	/	/
O=[N+]([O-])c1c(NCCCO)cc(Sc2nc3ccccc3s2)c2nonc12	0.95µM*	?	16µM*	?	?	6*	?	?	?
CC1(C)CC(=O)C(C(C2=C(O)CC(C)(C)CC2=O)c2ccc(O)c([N+](=O)[O-])c2)=C(O)C1	4.7µM*	-1%	79µM*	-16%	-14	9.5*	?	-2%	17%
Cc1ccc2c(c1)C(=O)C(=O)N2Cc1ccc(Br)cc1	?	-4%	22µM*	-4%	23	8.4*	?	-21%	?
CC(C)c1ccc(NS(=O)(=O)c2ccc3[nH]cc(C(=O)N4CCCC4)c(=O)c3c2)cc1	/	4%	-9%	-2%	-10	/	/	/	/
Cc1ccc(NC(=O)C2=C(c3ccccc3)S(=O)(=O)CCS2(=O)=O)cc1	6µM*	0%	?	?	?	6.3*	8.9µM*	6.5µM*	?
CC1(C)C(=O)NC2=C1C(=O)C(=O)c1ccccc12	/	/	45µM*	12%	/	/	/	/	/	USP1-UAF1 confirm=0.83µM*
SMILES	PLK1 PBD inh	GLS inh	VDR inhibitor	GCN5L2 inh	PI4K2A inh	VDR inh confirm	VDR FP fluor	VDR bla reporter	VDR viability	others
COc1ccc(CC2=CC(=O)c3ccccc3C2=O)cc1	?	6%	20µM*	-6%	-19	4.2*	3.2µM*	?	16µM*
O=C(O)c1ccc(-c2cccc(Cl)c2)o1	-10%	2%	-12%	/	-1	/	/	/	/
COc1ccc(Cl)cc1NC(=O)NCCc1c(C)nn(C)c1C	/	-4%	4%	24%	0	/	/	/	/
O=S1OC(c2ccccc2)c2cc(Cl)ccc21 (centres undefined)	?	0%	22µM*	-2%	-26	3.2*	3.5µM*	3%	22%
O=C(O)COc1cccc(-c2ocnc2-c2nc(-c3ccccc3)c(-c3ccccc3)o2)c1	/	/	?	?	/	/	/	/	/	USP1-UAF1 confirm=59µM*
CCOc1cc(/C=C2\N=C(C)OC2=O)cc(Cl)c1OCC(=O)OC	0%	-2%	45µM*	/	2	9.5*	?	-2%	10%
CS(=O)(=O)c1ncc(Cl)c(C(=O)Nc2ccc(OC(F)F)cc2)n1	24µM*	18%	10µM*	-4%	4	8.4*	8.9µM*	?	13µM*
Cc1c(Cc2ccc3c(c2)OCO3)sc(NC(=O)c2cccc3ccccc23)c1C(N)=O	6µM*	-18%	?	-23%	-8	10*	14µM*	?	-26%
Cc1cc(Cl)ccc1NC(=S)N(CCCN1CCOCC1)Cc1cccs1	11µM*	11%	?	-4%	-2	/	/	/	/

Compound activity deposited in PubChem by National Center for Advancing Translational Sciences (NCATS).
